Test results from PubChem BioAssay AID1159580 (chemical genetic matrix, 2015).
The whole screen tested about 5,500 compounds, of which about 2,000 (36%) were called active. Another 18% or so got no clear call; they are omitted. Rule as the data show it: active = normalized growth mostly below about 0.91 (no sharp cut-off); inconclusive = no clear call, values can overlap the other calls; inactive = mostly above about 0.92. The list shows a part of the results.

Experiment: chemical genetic growth profiling, strain panel (AID 1159580);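 also: tested at 20 µM; growth read once vehicle control cultures reached saturation at 30 °C; 1 = growth at the plate median or of vehicle wells; lower values mean less growth of the strain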
Conditions: growth OD

Measured: normalized growth

CCC(=O)c1c(O)cc(O)cc1O
inactive: S. cerevisiae deletion strains, locus YKL009W, strain mrt4, active compounds read low 1.03 | S. cerevisiae deletion strains, locus YKL068W, active compounds read low 0.989 | S. cerevisiae deletion strains, locus YKL085W, strain MDH1 (second series), active compounds read low 0.986 | S. cerevisiae deletion strains, locus YKL085W, strain MDH1, active compounds read low 0.986 | S. cerevisiae deletion strains, locus YKL160W, strain elf1, active compounds read low 0.972 | S. cerevisiae deletion strains, locus YKL190W, strain CNB1, active compounds read low 1 | S. cerevisiae deletion strains, locus YKR001C, strain vps1, active compounds read low 0.959 | S. cerevisiae deletion strains, locus YKR026C, strain gcn3, active compounds read low 0.992 | S. cerevisiae deletion strains, locus YKR091W, strain srl3, active compounds read low 0.988 | S. cerevisiae deletion strains, locus YLL001W, strain dnm1, active compounds read low 0.99 | S. cerevisiae deletion strains, locus YLL026W, active compounds read low 0.999 | S. cerevisiae deletion strains, locus YLL041C, strain sdh2, active compounds read low 0.985 | S. cerevisiae deletion strains, locus YLR027C, strain aat2, active compounds read low 0.987 | S. cerevisiae deletion strains, locus YLR039C, strain RIC1, active compounds read low 0.938 | S. cerevisiae deletion strains, locus YLR058C, strain SHM2, active compounds read low 1 | S. cerevisiae deletion strains, locus YLR102C, strain apc9, active compounds read low 0.979 | S. cerevisiae deletion strains, locus YLR113W, strain HOG1, active compounds read low 0.974 | S. cerevisiae deletion strains, locus YLR221C, strain rsa3, active compounds read low 1.01 | S. cerevisiae deletion strains, locus YLR258W, strain gsy2, active compounds read low 0.996 | S. cerevisiae deletion strains, locus YLR262C, strain YPT6 (second series), active compounds read low 1.01 | S. cerevisiae deletion strains, locus YLR262C, strain YPT6, active compounds read low 0.991 | S. cerevisiae deletion strains, locus YLR268W, strain sec22, active compounds read low 0.968 | S. cerevisiae deletion strains, locus YLR320W, strain mms22, active compounds read low 1.01 | S. cerevisiae deletion strains, locus YLR330W, strain CHS5, active compounds read low 1 | S. cerevisiae deletion strains, locus YLR342W, strain FKS1 (second series), active compounds read low 1 | S. cerevisiae deletion strains, locus YLR342W, strain FKS1, active compounds read low 0.978 | S. cerevisiae deletion strains, locus YLR357W, strain rsc2, active compounds read low 0.968 | S. cerevisiae deletion strains, locus YLR370C, strain arc18, active compounds read low 0.981 | S. cerevisiae deletion strains, locus YLR371W, strain rom2, active compounds read low 0.982 | S. cerevisiae deletion strains, locus YLR384C, strain iki3, active compounds read low 0.98 | S. cerevisiae deletion strains, locus YLR418C, strain cdc73, active compounds read low 0.94 | S. cerevisiae deletion strains, locus YML016C, strain PPZ1, active compounds read low 0.999 | S. cerevisiae deletion strains, locus YML032C, strain rad52, active compounds read low 0.981 | S. cerevisiae deletion strains, locus YML120C, strain ndi1, active compounds read low 0.991 | S. cerevisiae deletion strains, locus YML124C, strain tub3, active compounds read low 0.978 | S. cerevisiae deletion strains, locus YMR058W, strain fet3, active compounds read low 0.978 | S. cerevisiae deletion strains, locus YMR078C, strain ctf18, active compounds read low 0.976 | S. cerevisiae deletion strains, locus YMR125W, strain sto1, active compounds read low 0.985 | S. cerevisiae deletion strains, locus YMR129W, active compounds read low 0.988 | S. cerevisiae deletion strains, locus YMR205C, strain PFK2, active compounds read low 0.998 | S. cerevisiae deletion strains, locus YMR223W, strain ubp8, active compounds read low 0.978 | S. cerevisiae deletion strains, locus YMR231W, strain pep5, active compounds read low 0.991 | S. cerevisiae deletion strains, locus YMR263W, strain SAP30, active compounds read low 1.01 | S. cerevisiae deletion strains, locus YMR307W, strain GAS1, active compounds read low 1.01 | S. cerevisiae deletion strains, locus YNL067W, strain RPL9B, active compounds read low 1.01 | S. cerevisiae deletion strains, locus YNL071W, strain lat1, active compounds read low 0.995 | S. cerevisiae deletion strains, locus YNL128W, strain TEP1, active compounds read low 1.01 | S. cerevisiae deletion strains, locus YNL153C, strain GIM3, active compounds read low 1.02 | S. cerevisiae deletion strains, locus YNL183C, strain NPR1, active compounds read low 0.953 | S. cerevisiae deletion strains, locus YNL209W, strain ssb2, active compounds read low 0.992 | S. cerevisiae deletion strains, locus YNL233W, strain BNI4, active compounds read low 0.988 | S. cerevisiae deletion strains, locus YNL248C, strain rpa49, active compounds read low 1 | S. cerevisiae deletion strains, locus YNL250W, strain rad50, active compounds read low 0.981 | S. cerevisiae deletion strains, locus YNL271C, strain bni1, active compounds read low 0.979 | S. cerevisiae deletion strains, locus YNL298W, strain CLA4, active compounds read low 0.973 | S. cerevisiae deletion strains, locus YNL307C, strain MCK1, active compounds read low 0.991 | S. cerevisiae deletion strains, locus YNL322C, strain KRE1 (second series), active compounds read low 0.97 | S. cerevisiae deletion strains, locus YNL322C, strain KRE1, active compounds read low 1.01 | S. cerevisiae deletion strains, locus YNR049C, strain mso1, active compounds read low 0.987 | S. cerevisiae deletion strains, locus YNR052C, strain pop2, active compounds read low 0.983 | S. cerevisiae deletion strains, locus YOL006C, strain TOP1, active compounds read low 1.12 | S. cerevisiae deletion strains, locus YOL012C, strain htz1 0.785 | S. cerevisiae deletion strains, locus YOL147C, strain pex11, active compounds read low 0.97 | S. cerevisiae deletion strains, locus YOR001W, strain rrp6, active compounds read low 1.02 | S. cerevisiae deletion strains, locus YOR061W, strain CKA2, active compounds read low 1.01 | S. cerevisiae deletion strains, locus YOR069W, strain VPS5, active compounds read low 1 | S. cerevisiae deletion strains, locus YOR070C, strain gyp1, active compounds read low 0.985 | S. cerevisiae deletion strains, locus YOR080W, strain dia2, active compounds read low 0.981 | S. cerevisiae deletion strains, locus YOR083W, strain WHI5, active compounds read low 0.983 | S. cerevisiae deletion strains, locus YOR106W, strain vam3, active compounds read low 0.987 | S. cerevisiae deletion strains, locus YOR136W, strain idh2, active compounds read low 0.984 | S. cerevisiae deletion strains, locus YOR144C, strain elg1, active compounds read low 0.986 | S. cerevisiae deletion strains, locus YOR184W, strain ser1, active compounds read low 0.992 | S. cerevisiae deletion strains, locus YOR231W, strain MKK1, active compounds read low 1.01 | S. cerevisiae deletion strains, locus YOR265W, strain rbl2, active compounds read low 0.982 | S. cerevisiae deletion strains, locus YOR270C, strain vph1, active compounds read low 1.04 | S. cerevisiae deletion strains, locus YOR290C, strain snf2, active compounds read low 0.973 | S. cerevisiae deletion strains, locus YOR316C, strain cot1, active compounds read low 0.984 | S. cerevisiae deletion strains, locus YPL051W, strain arl3, active compounds read low 0.973 | S. cerevisiae deletion strains, locus YPL055C, strain LGE1, active compounds read low 1.02 | S. cerevisiae deletion strains, locus YPL078C, strain atp4, active compounds read low 0.996 | S. cerevisiae deletion strains, locus YPL106C, strain sse1, active compounds read low 0.938 | S. cerevisiae deletion strains, locus YPL240C, strain hsp82, active compounds read low 0.991 | S. cerevisiae deletion strains, locus YPL241C, strain CIN2, active compounds read low 0.996 | S. cerevisiae deletion strains, locus YPL256C, strain CLN2, active compounds read low 0.997 | S. cerevisiae deletion strains, locus YPR119W, strain clb2, active compounds read low 0.971 | S. cerevisiae deletion strains, locus YPR141C, strain kar3, active compounds read low 0.974 | S. cerevisiae deletion strains, locus YPR163C, strain tif3, active compounds read low 0.991 | S. cerevisiae deletion strains, locus YPR167C, strain met16, active compounds read low 0.98 | S. cerevisiae deletion strains, strain wtn01, active compounds read low 0.978 | S. cerevisiae strains, strain wild type, active compounds read low 1.01
